# According to PubChem BioAssay (Tox21):
# Values without a mark were called inactive. Inconclusive results are not listed. A call without a number means that no potency is given here. The source made the active and inactive calls. Unless noted, calls come from the whole dose curve; as a rule, active = well fitted curve in the direction sought with a large enough effect in the repeat runs; inconclusive = weak or mixed curves; inactive = no such curve, though single readings can be large; an effect the other way counts as inactive or inconclusive.
# Key:
# [1] = qHTS assay to identify small molecule agonists of the estrogen receptor alpha (ER-alpha) signaling pathway in the presence of an antagonist - cell viability counter screen (AID 1259386);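 note: series mostly up to about 92 µM; cells exposed to compounds for 22 h at 37 °C before the viability read; nearly all actives have a fitted effect of over 30% in size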
# Method in brief: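 Cells are starved of estrogens for 5 days in charcoal-stripped serum, seeded for 24hr and co-treated with ICI-182,780 (10.0nM final) and test compounds. After 22hr at 37C, viability is read as CellTiter-Fluor fluorescence.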
# [2] = target: Progesterone receptor (Homo sapiens) (UniProt P06401); assay: qHTS assay to identify small molecule agonists of the progesterone receptor (PR) signaling pathway (AID 1346784; calls by dose curve; note: nearly all actives have a fitted effect of over 30% in size)
# Method in brief: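 Seed PR-UAS-bla HEK 293T cells (2% charcoal-stripped FBS), incubate 6 hr at 37C; add compounds in DMSO, 16 hr at 37C; add LiveBLAzer B/G substrate, 2 hr RT; read fluorescence intensity.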
# [3] = target: Progesterone receptor (Homo sapiens) (UniProt P06401); assay: qHTS assay to identify small molecule antagonists of the progesterone receptor (PR) signaling pathway (AID 1346795; active = well fitted inhibition curve with a large enough effect in the signal ratio in the repeat runs, not every such curve was filed as active; the % refers to the signal ratio; note: potency is the fitted concentration of half-maximal effect)
# Method in brief: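 Screening used a GripTite HEK293T line with PR-responsive UAS-beta-lactamase. Cells were challenged with compound in the presence of 1 nM R5020 final for 16 hr at 37C; B/G FRET substrate, 2 hr room temperature, fluorescence.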
# [4] = qHTS assay to identify small molecule antagonists of the progesterone receptor (PR) signaling pathway - cell viability counter screen (AID 1346798); note: series mostly up to about 92 µM; nearly all actives have a fitted effect of over 50% in size
# Method in brief: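 Measures cytotoxicity in parallel with the PR antagonist reporter read: HEK293T PR-UAS-bla cells get compound and R5020 for 16 hr, and remaining viable cells are quantified by CellTiter-Glo luminescence.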
# [5] = qHTS assay to identify small molecule antagonists of the TGF-beta/Smad signaling pathway - cell viability counter screen (AID 1346824); note: nearly all actives have a fitted effect of over 50% in size
# Method in brief: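 SBE-bla HEK 293T cells, incubated overnight, then compound plus 0.25 ng/mL TGF-beta1 (stock added) for 5 hr at 37 C. Viability was read in the same wells by CellTiter-Glo luminescence after 30 min at room temperature.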
# [6] = qHTS assay to identify small molecule agonists of the TGF-beta/Smad signaling pathway - cell viability counter screen (AID 1346829); note: top concentration of the series differs between compounds; nearly all actives have a fitted effect of over 45% in size
# Method in brief: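 In parallel with the Smad reporter read, viability of HEK 293T cells stably carrying SBE-bla is quantified by ATP luminescence following 5 hr compound treatment.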
# [7] = qHTS assay to identify small molecule agonists of the TGF-beta/Smad signaling pathway (AID 1346859; active = well fitted activation curve with a large enough effect in the signal ratio in the repeat runs, not every such curve was filed as active; the % refers to the signal ratio; note: series mostly up to about 77 µM)
# Method in brief: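 Beta-lactamase reporter activity downstream of Smad binding elements was measured in stably transfected HEK 293T cells; compounds were incubated for 5 hr, substrate for 2 hr at room temperature.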
# [8] = target: Thyrotropin-releasing hormone receptor (Homo sapiens) (UniProt P34981); assay: qHTS assay to identify small molecule agonists of the thyrotropin-releasing hormone receptor (TRHR) signaling pathway (AID 1346891; calls by dose curve;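 note: HEK293 cells expressing TRHR with calcium dye readout; series mostly up to about 58 µM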)
# Method in brief: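 Overnight-plated (18 h, 37 °C, 5% CO2) TRHR-Hek293 cells; 2 h calcium dye at 37 °C; compound in DMSO; 3-min kinetic fluorescence read.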
# [9] = Human pregnane X receptor (PXR) small molecule agonists, qHTS cell viability counter screen (AID 1346977); note: nearly all actives have a fitted effect of over 50% in size
# Method in brief: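 After a 5hr pre-incubation, PXR-Luc HepG2 cells received compounds plus positive control in DMSO and were kept 24hr at 37C. Cell viability was quantified by fluorescence from CellTiter-Fluor added for the final hour.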
# [10] = Caspase-3/7 induction in HepG2 cells by small molecules, qHTS assay (AID 1346978); note: nearly all actives have a fitted effect of over 15% in size
# Method in brief: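 Wild-type HepG2 cells, 2,000/well, settled 5 hr at 37 C and 5% CO2, then compound-treated for 17 hr; caspase-3/7 activity read by luminescent Caspase-Glo 3/7 after 30 min at room temperature.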
# [11] = Caspase-3/7 induction in CHO-K1 cells by small molecules, qHTS cell viability counter screen (AID 1346979); note: nearly all actives have a fitted effect of over 35% in size
# Method in brief: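 Multiplexed with Caspase-Glo 3/7 in CHO-K1 cells, this counter screen added CellTiter-Fluor after 16hr of compound exposure and recorded fluorescence 1hr later.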
# [12] = Caspase-3/7 induction in CHO-K1 cells by small molecules, qHTS assay (AID 1346980); note: nearly all actives have a fitted effect of over 15% in size
# Method in brief: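 Wild-type CHO-K1 cells exposed to compounds for 17hr at 37 C, 5% CO2. Caspase-3/7 activity then measured by Caspase-Glo 3/7 luminescence after 30min at room temperature.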
# [13] = Caspase-3/7 induction in HepG2 cells by small molecules, qHTS cell viability counter screen (AID 1346981); note: series mostly up to about 92 µM; nearly all actives have a fitted effect of over 30% in size
# Method in brief: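 Steps: seed 2,000 HepG2 cells per well; incubate 5 hr at 37 C; pin-add compounds in DMSO; incubate 16 hr; add CellTiter-Fluor; after 1 hr at 37 C and 5% CO2, read fluorescence.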
# [14] = target: Nuclear receptor subfamily 1 group I member 2 (Homo sapiens) (UniProt O75469); assay: Human pregnane X receptor (PXR) small molecule agonists, qHTS assay (AID 1346982); note: nearly all actives have a fitted effect of over 35% in size; note: potency is the fitted concentration of half-maximal effect
# Method in brief: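 Agonist mode qHTS: PXR-Luc HepG2 cells plated 5 hr before DMSO-dissolved compounds were pinned in, cultured 24 hr at 37 C, 5% CO2; ONE-Glo luminescence readout.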
# [15] = target: Acetylcholinesterase (Homo sapiens) (UniProt P22303); assay: Acetylcholinesterase (AChE) small molecule antagonists: colormetric cell-based qHTS assay (AID 1347395; calls by dose curve; note: nearly all actives have a fitted effect of over 30% in size)
# Method in brief: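 In this cell-based qHTS, attached SH-SY5Y cells were treated with test chemicals for 30 min, after which acetylthiocholine hydrolysis was followed by DTNB colour development over 90 min at 37 C.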
# [16] = qHTS assay to identify small molecule agonists of the progesterone receptor (PR) signaling pathway - cell viability counter screen (AID 1346799; calls by dose curve; note: nearly all actives have a fitted effect of over 45% in size)
# Method in brief: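 Using the same plates as the PR reporter screen, HEK293T PR-UAS-bla cells received compounds for 16 hr at 37C and were then lysed with CellTiter-Glo; luminescence was read 30 min later at room temperature.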
# [17] = target: Thyrotropin-releasing hormone receptor (Homo sapiens) (UniProt P34981); assay: qHTS assay to identify small molecule antagonists of the thyrotropin-releasing hormone receptor (TRHR) signaling pathway (AID 1346877; active = well fitted inhibition curve with a large enough effect in the repeat runs, not every such curve was filed as active; note: series mostly up to about 51 µM)
# Method in brief: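 Cells (TRHR-HEK293) are plated and kept 18 h at 37 °C/5% CO2. A calcium-sensitive dye is added for 2 h, compound follows for 5 min at room temperature, and TRH is then given at 1 nM final.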
# [18] = target: Nuclear receptor subfamily 1 group I member 2 (Rattus norvegicus) (UniProt Q9R1A7); assay: Rat pregnane X receptor (rPXR) activation by small molecules, qHTS assay (AID 1346983); details: rPXR luciferase reporter cells, One-Glo luminescence, 24 h; stronger effect = higher value; note: nearly all actives have a fitted effect of over 20% in size
# Method in brief: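 Cell-based rPXR activation assay: rPXR cells, 2,000 per well, rested 5hr at 37 C, then exposed to compounds in DMSO for 24 hr at 37 C. Luciferase activity read by One-Glo luminescence after 30 min at room temperature.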
# [19] = target: Nuclear receptor subfamily 1 group I member 2 (Homo sapiens) (UniProt O75469); assay: CYP3A4 induction through human pregnane X receptor (PXR) by small molecules, qHTS assay (AID 1346984); note: nearly all actives have a fitted effect of over 40% in size
# Method in brief: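 Steps: seed DPX-2 cells, 5 hr at 37C; pin-transfer compounds; 24 hr at 37C; add Luciferin-IPA (3uM final), 3 hr at 37C; add One-Glo, 30 min RT; read luminescence.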
# [20] = target: Nuclear receptor subfamily 1 group I member 2 (Homo sapiens) (UniProt O75469); assay: Human pregnane X receptor (PXR) activation by small molecules, qHTS assay (AID 1346985); note: nearly all actives have a fitted effect of over 40% in size
# Method in brief: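 DPX-2 cells (HepG2 co-transfected with a PXR response element and a CYP3A4-promoter luciferase construct) were seeded at 2,000 per well, rested 5 hr at 37C, then exposed to DMSO-dissolved compounds for 24 hr. Activation was read as luciferase luminescence.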
# Sequence of Nuclear receptor subfamily 1 group I member 2 (Rattus norvegicus) (Q9R1A7 whole entry, looked up): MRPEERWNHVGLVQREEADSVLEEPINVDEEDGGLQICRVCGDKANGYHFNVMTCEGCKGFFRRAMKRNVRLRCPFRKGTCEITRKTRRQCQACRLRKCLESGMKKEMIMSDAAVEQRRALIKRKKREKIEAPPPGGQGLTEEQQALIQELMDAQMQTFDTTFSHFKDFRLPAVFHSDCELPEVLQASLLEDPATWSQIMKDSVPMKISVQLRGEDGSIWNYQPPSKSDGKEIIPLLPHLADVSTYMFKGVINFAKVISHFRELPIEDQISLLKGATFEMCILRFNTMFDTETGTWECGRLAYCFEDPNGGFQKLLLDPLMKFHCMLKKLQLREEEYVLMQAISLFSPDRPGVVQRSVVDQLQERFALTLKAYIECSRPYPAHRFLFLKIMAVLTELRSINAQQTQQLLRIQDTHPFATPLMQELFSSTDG
# Sequence of Nuclear receptor subfamily 1 group I member 2 (Homo sapiens) (O75469 whole entry, looked up): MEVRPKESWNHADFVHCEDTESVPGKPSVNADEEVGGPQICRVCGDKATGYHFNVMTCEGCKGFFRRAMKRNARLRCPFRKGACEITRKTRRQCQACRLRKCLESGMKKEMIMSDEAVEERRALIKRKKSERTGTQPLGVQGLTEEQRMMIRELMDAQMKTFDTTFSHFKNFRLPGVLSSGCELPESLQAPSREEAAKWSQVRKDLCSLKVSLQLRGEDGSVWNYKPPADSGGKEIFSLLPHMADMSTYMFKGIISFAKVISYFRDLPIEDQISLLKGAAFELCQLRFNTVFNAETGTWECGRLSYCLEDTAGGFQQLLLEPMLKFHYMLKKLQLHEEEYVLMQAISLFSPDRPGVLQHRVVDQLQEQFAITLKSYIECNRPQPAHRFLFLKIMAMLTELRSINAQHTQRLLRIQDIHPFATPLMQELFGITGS
# Sequence of Acetylcholinesterase (Homo sapiens) (P22303 whole entry, looked up): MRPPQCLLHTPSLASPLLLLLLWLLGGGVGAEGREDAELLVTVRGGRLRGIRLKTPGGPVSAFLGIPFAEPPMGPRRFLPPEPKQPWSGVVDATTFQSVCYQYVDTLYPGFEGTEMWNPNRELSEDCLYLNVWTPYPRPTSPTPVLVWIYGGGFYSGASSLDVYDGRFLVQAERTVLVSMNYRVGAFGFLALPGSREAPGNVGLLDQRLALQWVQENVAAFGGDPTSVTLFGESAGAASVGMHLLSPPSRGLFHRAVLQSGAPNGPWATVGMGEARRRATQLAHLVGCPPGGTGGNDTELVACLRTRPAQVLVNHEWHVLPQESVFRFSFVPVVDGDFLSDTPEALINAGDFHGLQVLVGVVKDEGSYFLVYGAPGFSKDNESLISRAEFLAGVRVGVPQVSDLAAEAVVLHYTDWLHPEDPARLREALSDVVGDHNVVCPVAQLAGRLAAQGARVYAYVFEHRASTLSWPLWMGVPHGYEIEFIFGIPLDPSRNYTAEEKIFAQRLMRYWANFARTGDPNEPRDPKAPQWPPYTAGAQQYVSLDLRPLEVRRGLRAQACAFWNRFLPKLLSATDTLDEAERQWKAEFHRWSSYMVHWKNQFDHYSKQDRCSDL
# Sequence of Thyrotropin-releasing hormone receptor (Homo sapiens) (P34981 whole entry, looked up): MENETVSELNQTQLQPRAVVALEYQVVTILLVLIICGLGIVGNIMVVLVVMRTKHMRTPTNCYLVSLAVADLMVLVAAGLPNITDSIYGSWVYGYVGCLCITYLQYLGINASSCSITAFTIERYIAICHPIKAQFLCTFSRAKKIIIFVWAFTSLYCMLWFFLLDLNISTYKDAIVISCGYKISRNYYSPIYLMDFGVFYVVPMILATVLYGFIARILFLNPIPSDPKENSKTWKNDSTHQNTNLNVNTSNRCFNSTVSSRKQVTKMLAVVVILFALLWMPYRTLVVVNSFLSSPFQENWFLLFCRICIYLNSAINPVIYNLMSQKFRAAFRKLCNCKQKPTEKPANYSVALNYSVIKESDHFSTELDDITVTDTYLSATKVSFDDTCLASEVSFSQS
# Sequence of Progesterone receptor (Homo sapiens) (P06401 whole entry, looked up): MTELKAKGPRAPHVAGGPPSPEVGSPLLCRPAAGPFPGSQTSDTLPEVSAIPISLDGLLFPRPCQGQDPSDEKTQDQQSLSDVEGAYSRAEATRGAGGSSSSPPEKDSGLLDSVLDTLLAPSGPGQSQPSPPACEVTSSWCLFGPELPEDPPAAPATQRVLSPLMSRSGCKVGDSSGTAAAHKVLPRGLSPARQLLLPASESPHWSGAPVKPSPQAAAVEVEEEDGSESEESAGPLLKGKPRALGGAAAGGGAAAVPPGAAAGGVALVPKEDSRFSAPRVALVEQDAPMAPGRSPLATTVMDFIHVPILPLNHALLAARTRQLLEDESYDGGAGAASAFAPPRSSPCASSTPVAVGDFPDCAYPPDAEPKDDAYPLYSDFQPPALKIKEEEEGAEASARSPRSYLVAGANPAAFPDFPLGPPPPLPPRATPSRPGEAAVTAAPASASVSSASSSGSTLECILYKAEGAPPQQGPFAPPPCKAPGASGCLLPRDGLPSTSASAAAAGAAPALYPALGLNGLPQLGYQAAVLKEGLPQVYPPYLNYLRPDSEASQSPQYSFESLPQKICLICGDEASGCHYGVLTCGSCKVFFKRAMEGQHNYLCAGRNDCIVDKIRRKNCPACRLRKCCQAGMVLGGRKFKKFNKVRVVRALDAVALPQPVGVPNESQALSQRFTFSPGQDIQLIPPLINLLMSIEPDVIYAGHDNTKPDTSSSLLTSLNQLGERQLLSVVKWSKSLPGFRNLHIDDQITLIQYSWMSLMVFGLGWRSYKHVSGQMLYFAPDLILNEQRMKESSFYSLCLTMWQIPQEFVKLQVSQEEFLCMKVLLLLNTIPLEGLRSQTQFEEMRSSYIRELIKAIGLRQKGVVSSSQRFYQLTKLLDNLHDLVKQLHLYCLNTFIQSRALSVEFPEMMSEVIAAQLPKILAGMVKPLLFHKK
compound,measurement,setting,value
CC(Cl)C(=O)O (stereo not given),Potency,[1],inactive
same,Potency,[2],inactive
same,Potency,[3],inactive
same,Potency,[4],inactive
same,Potency,[5],inactive
same,Potency,[6],inactive
same,outcome,[7],inactive
same,outcome,[8],inactive
same,Potency,[9],inactive
same,Potency,[10],inactive
same,Potency,[11],inactive
same,Potency,[12],inactive
same,Potency,[13],inactive
same,Potency,[14],inactive
same,Potency,[15],inactive
CCOP(=S)(OCC)SCSc1cc(Cl)ccc1Cl,Potency,[1],inactive
same,Potency,[2],inactive
same,Potency,[3],inactive
same,Potency,[16],inactive
same,Potency,[5],inactive
same,Potency,[6],inactive
same,outcome,[7],inactive
same,Potency,[17],inactive
same,outcome,[8],inactive
same,Potency,[10],inactive
same,Potency,[11],inactive
same,Potency,[12],inactive
same,Potency,[13],inactive
same,Potency,[14],inactive
same,Potency,[15],inactive
CCOC(=O)c1cncn1C(C)c1ccccc1 (stereo not given),Potency,[1],inactive
same,Potency,[2],inactive
same,Potency,[3],inactive
same,Potency,[4],inactive
same,Potency,[6],inactive
same,outcome,[7],inactive
same,Potency,[9],inactive
same,Potency,[10],inactive
same,Potency,[11],inactive
same,Potency,[12],inactive
same,Potency,[13],inactive
same,Potency,[14],26.6 µM (active)
same,max activation,[18],0.791%
same,outcome,[19],inactive
same,Potency,[15],inactive
CCC(C)Cl (stereo not given),Potency,[1],inactive
same,Potency,[2],inactive
same,Potency,[3],inactive
same,Potency,[4],inactive
same,Potency,[5],inactive
same,Potency,[6],inactive
same,outcome,[7],inactive
same,Potency,[17],inactive
same,outcome,[8],inactive
same,Potency,[9],inactive
same,Potency,[10],inactive
same,Potency,[11],inactive
same,Potency,[12],inactive
same,Potency,[14],inactive
same,Potency,[15],inactive
CC(Oc1cccc(Cl)c1)C(=O)O (stereo not given),Potency,[1],inactive
same,Potency,[2],inactive
same,Potency,[3],inactive
same,Potency,[4],inactive
same,Potency,[5],inactive
same,Potency,[6],inactive
same,outcome,[7],inactive
same,outcome,[8],inactive
same,Potency,[10],inactive
same,Potency,[11],inactive
same,Potency,[12],inactive
same,Potency,[13],inactive
same,Potency,[14],inactive
same,Potency,[15],inactive
CC(C)c1ccc(NC(=O)N(C)C)cc1,Potency,[1],inactive
same,Potency,[2],inactive
same,Potency,[3],inactive
same,Potency,[4],inactive
same,Potency,[5],inactive
same,Potency,[6],inactive
same,outcome,[7],inactive
same,outcome,[8],inactive
same,Potency,[9],inactive
same,Potency,[10],inactive
same,Potency,[11],inactive
same,Potency,[12],inactive
same,Potency,[13],inactive
same,Potency,[14],30.6 µM (active)
same,Potency,[15],inactive
C=CCN1C[C@H](C)N([C@H](c2ccc(C(=O)N(CC)CC)cc2)c2cccc(OC)c2)C[C@H]1C,Potency,[1],inactive
same,Potency,[2],inactive
same,Potency,[3],inactive
same,Potency,[4],inactive
same,Potency,[5],inactive
same,Potency,[6],inactive
same,Potency,[17],inactive
same,outcome,[8],inactive
same,Potency,[9],inactive
same,Potency,[10],inactive
same,Potency,[11],inactive
same,Potency,[12],inactive
same,Potency,[13],inactive
same,Potency,[14],11.9 µM (active)
same,max activation,[18],5.88%
same,outcome,[19],inactive
same,Potency,[15],inactive
C[C@H](N)[C@H](O)c1ccc(O)c(O)c1,Potency,[1],inactive
same,Potency,[2],inactive
same,Potency,[3],inactive
same,Potency,[4],inactive
same,outcome,[7],inactive
same,outcome,[8],inactive
same,Potency,[9],inactive
same,Potency,[10],inactive
same,Potency,[11],inactive
same,Potency,[12],inactive
same,Potency,[13],inactive
same,Potency,[14],inactive
same,max activation,[18],-1.11%
same,outcome,[19],inactive
same,Potency,[20],inactive
same,Potency,[15],inactive
Nc1cc(Cl)cc(C(=O)O)c1Cl,Potency,[1],inactive
same,Potency,[2],inactive
same,Potency,[3],inactive
same,Potency,[4],inactive
same,Potency,[5],inactive
same,Potency,[6],inactive
same,outcome,[7],inactive
same,Potency,[17],inactive
same,outcome,[8],inactive
same,Potency,[9],inactive
same,Potency,[10],inactive
same,Potency,[11],inactive
same,Potency,[12],inactive
same,Potency,[13],inactive
same,Potency,[14],inactive
same,Potency,[15],inactive
Clc1ccc2ccccc2c1,Potency,[1],inactive
same,Potency,[2],inactive
same,Potency,[3],inactive
same,Potency,[4],inactive
same,Potency,[5],inactive
same,Potency,[6],inactive
same,outcome,[7],inactive
same,Potency,[17],inactive
same,outcome,[8],inactive
same,Potency,[9],inactive
same,Potency,[10],inactive
same,Potency,[11],inactive
same,Potency,[12],inactive
same,Potency,[13],inactive
same,Potency,[14],inactive
same,Potency,[15],inactive
O=C(Cl)OCCOCCOC(=O)Cl,Potency,[1],inactive
same,Potency,[2],inactive
same,Potency,[3],inactive
same,Potency,[4],inactive
same,Potency,[5],inactive
same,Potency,[6],inactive
same,outcome,[7],inactive
same,Potency,[9],inactive
same,Potency,[10],inactive
same,Potency,[12],inactive
same,Potency,[13],inactive
same,Potency,[14],inactive
same,Potency,[15],inactive
CN(C)C(=O)Nc1cccc(OC(=O)NC(C)(C)C)c1,Potency,[1],inactive
same,Potency,[2],inactive
same,Potency,[3],inactive
same,Potency,[4],inactive
same,Potency,[5],inactive
same,Potency,[6],inactive
same,outcome,[7],inactive
same,outcome,[8],inactive
same,Potency,[9],inactive
same,Potency,[10],inactive
same,Potency,[11],inactive
same,Potency,[12],inactive
same,Potency,[13],inactive
same,Potency,[15],inactive
CC1(C)[C@H](C(=O)O[C@H](C#N)c2cccc(Oc3ccccc3)c2)[C@@H]1C=C(Br)Br,Potency,[1],inactive
same,Potency,[2],inactive
same,Potency,[3],17.2 µM (active)
same,Potency,[4],inactive
same,Potency,[5],inactive
same,Potency,[6],inactive
same,outcome,[7],inactive
same,Potency,[17],inactive
same,outcome,[8],inactive
same,Potency,[10],inactive
same,Potency,[11],inactive
same,Potency,[12],inactive
same,Potency,[13],inactive
CCOc1cccc(C2(N3CCN(c4ccccc4)CC3)CCC(C)CC2)c1 (stereo not given),Potency,[1],inactive
same,Potency,[2],inactive
same,Potency,[3],inactive
same,Potency,[16],inactive
same,Potency,[5],inactive
same,Potency,[6],inactive
same,outcome,[7],inactive
same,Potency,[17],inactive
same,outcome,[8],inactive
same,Potency,[9],inactive
same,Potency,[10],inactive
same,Potency,[11],inactive
same,Potency,[12],inactive
same,Potency,[13],inactive
same,Potency,[14],inactive
same,outcome,[15],inactive
